# Source: PubChem
# FBPA Giardia inh: blocks Giardia fructose-bisphosphate aldolase activity. actives 0.71% (n = 290,000). purified Giardia FBPA. AID 2451. Potency, µM (series often up to 59.6 µM), without a hit: at the top dose activity, negative = inhibition, usual class: inhibitors; active = well fitted inhibition curve with a large enough effect; inconclusive = small, poorly fitted or top-dose-only effect, or effect the other way; note: nearly all actives have a fitted effect of over 55% in size
# Target sequence (A8B2U2 whole entry, looked up): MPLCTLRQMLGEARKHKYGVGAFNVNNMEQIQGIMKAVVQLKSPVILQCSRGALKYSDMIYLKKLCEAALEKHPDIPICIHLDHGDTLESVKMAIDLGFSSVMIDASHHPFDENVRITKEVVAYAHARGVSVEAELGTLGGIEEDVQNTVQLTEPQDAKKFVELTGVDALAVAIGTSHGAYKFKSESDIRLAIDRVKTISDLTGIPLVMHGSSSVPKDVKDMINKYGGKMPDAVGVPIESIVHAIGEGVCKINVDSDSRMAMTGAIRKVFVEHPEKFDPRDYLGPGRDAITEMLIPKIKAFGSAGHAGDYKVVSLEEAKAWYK
#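 Giardia FBPA (40 nM reagent) was preincubated 10 min at RT with compound (up to 57.5 uM final), then substrate plus GAPDH/TPI/NAD/arsenate coupling system with diaphorase/resazurin was added; resorufin fluorescence (525/598 nm) was read after 20 min.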
# Vaccinia mCherry: vaccinia inhibition (mCherry reporter). Vaccinia virus mCherry reporter infection, fluorescence. Potency, µM (series often up to 36.5 µM), without a hit: at the top dose activity change, negative = inhibition, most hits filed as inhibitors. actives 0.63% (n = 310,000); calls by dose curve; tested in A549 cells; note: nearly all actives have a fitted effect of over 35% in size
# VACV Venus inh: vaccinia inhibition (Venus reporter) | Potency, µM (top dose mostly 36.5 µM), inactives show at the top dose activity change, negative = inhibition, hits mostly inhibitors | actives 0.46% (n = 330,000) | Vaccinia virus Venus reporter expression, fluorescence | AID 720580; calls by dose curve; tested in A549 cells; note: nearly all actives have a fitted effect of over 30% in size
# FMDV inh: blocks foot and mouth disease virus | FMDV antiviral cell-based qHTS | Potency, µM (titrated, usually from 57.9 µM), for the others: at the highest dose activity change, negative = inhibition, hits mostly inhibitors | actives 1.2% (n = 410,000) | AID 1159524; calls by dose curve; tested in HEK293T cells; note: read-out not given here; nearly all actives have a fitted effect of over 45% in size
# The depositor's hits bear a star; i = inactive; ? = inconclusive; · = no result given; [ ] = remark or other dose. Shown are actives, neighbours in structure and some others; about 2.2% of the full set was active somewhere. % is set by controls: 0 for no effect and ±100 for the full control effect; potency is the fitted concentration of half-maximal effect.
SMILES,FBPA Giardia inh,Vaccinia mCherry,VACV Venus inh,FMDV inh
CCN(CC)S(=O)(=O)c1cc(NC(=O)C2CCN(c3ncnc4sc(C)c(C)c34)CC2)ccc1Cl,·,?,?,8.91µM*
CCOC(=O)[C@]12Cc3cc(Cl)ccc3[C@H]1N(Cc1ccccc1)C(=O)c1cc(OC)ccc12,·,?,?,8.91µM*
Cc1ccnc(NC(=O)c2ccc(OCC3CCCO3)cc2)c1 (configuration not stated),·,-12.2%,-9.9%,15.8µM*
CCCCNc1nc(C)nc2c1nc(-c1ccccc1)n2CC1CCN(C)CC1,1.9%,·,·,·
C=CC(=O)Nc1cccc(Oc2ccnc(Nc3ccc(N4CCN(C)CC4)cc3)n2)c1,·,?,3.55µM*,-20.8%
COCCN1CCN(C(=O)c2cnn(-c3nccc(-c4ccco4)n3)c2C2CC2)CC1,·,2.4%,4.4%,5.0%
COc1ccc(COC(=O)C2=C(C)NC(=O)NC2c2ccc(F)cc2)cc1 (configuration not stated),1.4%,-2.5%,-21.9%,25.1µM*
C[C@H]1[C@H](C)CC[C@]2(C(=O)O)CC[C@]3(C)C(=CCC4[C@@]5(C)CC[C@H](O)C(C)(C)[C@@H]5CC[C@]43C)[C@H]12 (some centres not stated),13.3%,·,·,·
Cn1cnnc1Sc1ccc(CN2CCOc3ccc(C4=Cc5ccccc5C4)cc3C2)o1,·,-3.9%,-13.8%,30.4%
C/C(Cn1nnc([N+](=O)[O-])n1)=N\NC(=O)c1ccccc1O,17.7µM*,·,·,-20.4%
COc1ccc(CCN2C(=O)c3cccc4c(C(=O)N5CCCCC5)ccc(c34)C2=O)cc1OC,3.0%,-14.8%,-7.0%,14.1µM*
Cc1ccc(-n2c3nc(=O)[nH]c(=O)c-3cc3cc([N+](=O)[O-])ccc32)cc1C,?,-16.9%,-10.2%,28.2µM*
CN1C=C/C(=C\c2cc[n+](C)c3ccccc23)c2ccccc21,?,·,·,17.8µM*
COc1cc(=O)n2c(c1C(=O)NCc1ccco1)CCN(Cc1ccc(F)cc1Cl)CC2,·,-5.8%,-7.7%,-3.0%
c1coc(-c2ccccc2CN2CCOc3ccc(CN4CCOCC4)cc3C2)c1,·,-8.3%,-5.0%,-0.1%
CCOC(=O)CSc1nc2sc(C)c(C)c2c(=O)[nH]1,-27.6%,-17.2%,-15.7%,-13.2%
CC1=NN(c2ccccc2)C(=O)/C1=C/N(C)C,-27.9%,-14.3%,-11.0%,?
CCOC(=O)C1=C(c2ccccc2)NC(=O)NC1c1ccc(O)c(Cl)c1 (configuration not stated),0.5%,·,·,8.91µM*
O=C(Nc1cccnc1)c1ccc(S(=O)(=O)c2ccc(Cl)cc2)cc1,3.9%,-13.7%,-19.8%,28.2µM*
CC(C)=CCC1=C(OCC(=O)O)C(=O)c2ccccc2C1=O,1.26µM*,·,·,?
CC(C)c1nnc(NC(=O)C2CCN(C(=O)C(C)(C)C)CC2)s1,·,-2.2%,-14.9%,·
COc1ccccc1OCC(=O)NCC(c1cccs1)N1CCOCC1 (configuration not stated),12.9%,-14.0%,-6.0%,-17.2%
COc1ccccc1NC(=O)Nc1nc(CC(=O)N2CCN(c3ccc(F)cc3)CC2)cs1,·,?,-28.4%,?
Cc1ccc(CNC(=O)c2cccc(Nc3nc4ccccc4n4nnnc34)c2)cc1,·,6.31µM*,7.94µM*,7.6%
Nc1c2c(nc3sc4c(c13)CCCCC4)CCCC2,-0.8%,?,10µM*,-5.0%
SMILES,FBPA Giardia inh,Vaccinia mCherry,VACV Venus inh,FMDV inh
Cc1ccc(Nc2nc(N3CCOCC3)c3ccccc3n2)cc1,-8.6%,-4.3%[1.46 µM],?,?
CCOC(=O)C1CCCN(c2nc(C)nc3c2oc2ccccc23)C1 (configuration not stated),-12.9%,·,·,22.4µM*
COc1ccc(Cl)cc1/C=C1/C(=O)ON=C1C,2.5%,-13.3%,-4.4%,31.6µM*
CCOC(=O)C(C)C(C)=O (configuration not stated),·,0.316µM*,?,-16.2%
CC(=O)N1c2ccc(S(=O)(=O)NCC3CCC(C(=O)Nc4cc(C)cc(C)c4)CC3)cc2CC1C (configuration not stated),·,?,-26.1%,?
c1ccc(-c2cc3c(N4CCN(c5ncccn5)CC4)ncnc3s2)cc1,1.2%,-9.5%,-1.7%,?
O=C(NCC1Cc2cc(F)cc(-c3cnccn3)c2O1)c1cccc(Cl)c1 (configuration not stated),·,-2.3%,-1.1%,-12.0%
CC[C@H](C)[C@H](NC(=O)[C@H](Cc1ccc(O)cc1)NC(=O)[C@H](Cc1cnc[nH]1)NC(=O)[C@H](CCCNC(=N)N)NC(=O)[C@H](CC(C)C)NC(=O)[C@H](C)NC(=O)[C@@H](N)CO)C(=O)N[C@@H](CC(N)=O)C(=O)N[C@@H](CC(C)C)C(=O)N[C@H](C(=O)N[C@H](C(=O)N[C@@H](CCCNC(=N)N)C(=O)N[C@@H](CCC(N)=O)C(=O)N[C@@H](CCCNC(=N)N)C(=O)N[C@@H](Cc1ccc(O)cc1)C(N)=O)[C@@H](C)O)[C@@H](C)CC,-0.2%,·,·,·
CC1=C(C(=O)OCc2ccccc2)C(c2ccccc2Cl)NC(=O)N1C (configuration not stated),-2.8%,-0.7%,-17.0%,17.8µM*
COc1cc(NC(=O)c2ccc([N+](=O)[O-])o2)ccc1NC(=O)c1cccs1,-13.7%,10µM*,10µM*,-6.8%
O=Nc1c(O)[nH]c2ccc(Cl)c(Cl)c12,·,14.1µM*,?,-9.5%
OC1(c2ccc3c(c2)CN(Cc2ccco2)CCO3)CCN(c2ccccc2F)CC1,·,-13.0%,-9.4%,-14.4%
CCn1c(N)nc2c1c(=O)n(C)c(=O)n2C,8.0%,10.7%,1.8%,-20.8%
Cc1ccc(OCC(=O)Nc2cccc(-c3nnc(-c4ccccc4)o3)c2)c(C)c1,4.5%,·,·,-20.1%
Cn1c(C(=O)NCc2ccccc2F)cc2oc3ccccc3c21,·,?,11.0%,24.8%
CCN(CC)c1ccc(/C=N/NC(=O)c2ccc3nc[nH]c3c2)c(O)c1,16.8%,11.2µM*,?,2.0%
Cc1nc2ccccc2c(=O)n1-c1ccccc1C(F)(F)F,0.8%,-4.6%,-13.5%,·
CC(C)(C)OC(=O)N1CCC(NC(=O)c2[nH]cnc2C(=O)Nc2ccc(Cl)cc2)CC1,·,-28.2%,14.1µM*,-29.2%
Cc1ccc2nc(SCC(=O)NCC3Cc4cccc(-c5nc(C)cnc5C)c4O3)[nH]c2c1 (configuration not stated),·,-11.3%,-0.1%,9.8%
C#CCN(C[C@@H]1[C@@H](OC(=O)NCC2CCCCC2)[C@@H](OC(=O)NCC2CCCCC2)Cn2c(=O)ccc(=O)n21)S(=O)(=O)c1ccc(C)cc1,·,?,7.94µM*,10µM*
CCOC(=O)N1CCc2c(sc(NC(=O)c3ccc(S(=O)(=O)N4CCCC4)cc3)c2C#N)C1,-12.4%,-28.7%,?,17.8µM*
Cc1csc(NC(=O)c2cc3c(s2)CCCCC3)n1,-28.4%,·,?,8.91µM*
COc1ccc(/C=N/NC(=O)c2nc(-c3ccccc3)n(-c3ccccc3)n2)c(O)c1,2.2%,3.16µM*,?,-23.6%
COC(=O)c1cccc(C(=O)N2CCc3c(C(=O)OC)c(OCc4ccccn4)cc(=O)n3CC2)c1,·,-6.1%,4.9%,-7.9%
O=C(NC1c2ccccc2-c2ccccc21)N1CCCCC1,-0.3%,7.08µM*,?,-2.1%
